In the library only some 4.1% were active in any assay of this set; here they are far more common.
ABHD5-PLIN5 inh – blocks binding of human ABHD5 to perilipin-5; 360,000 compounds, 0.78% hits; Split G. princeps luciferase complementation, luminescence, 4 h; AID 602281; inhibition, % at 4 µM;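 active = inhibition above the mean inhibition across every tested compound plus 3 SD, cut at about 22% in these data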
MBD2 DNA inh – blocks human MBD2 binding to methylated DNA | Q9UBB5 | TR-FRET, MBD2 binding to methylated oligonucleotide | inhibition, % at 4.4 µM | 370,000 compounds, 0.31% hits | AID 686964; in the data active = inhibition above about 13%
Target sequence (Q9UBB5 whole entry, looked up): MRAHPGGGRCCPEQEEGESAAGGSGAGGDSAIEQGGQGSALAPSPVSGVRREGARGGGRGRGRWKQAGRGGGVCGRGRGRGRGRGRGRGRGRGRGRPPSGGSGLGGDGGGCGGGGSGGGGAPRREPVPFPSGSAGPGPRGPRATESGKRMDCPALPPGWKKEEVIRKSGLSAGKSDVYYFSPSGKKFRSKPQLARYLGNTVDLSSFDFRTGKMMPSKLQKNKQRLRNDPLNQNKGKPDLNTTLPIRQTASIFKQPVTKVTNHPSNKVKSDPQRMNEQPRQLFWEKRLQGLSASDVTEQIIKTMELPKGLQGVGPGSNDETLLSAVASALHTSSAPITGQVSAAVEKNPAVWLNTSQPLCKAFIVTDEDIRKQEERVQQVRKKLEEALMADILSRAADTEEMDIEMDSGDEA
PRMT1 inh – PRMT1 (human) inhibition, primary screen | inhibition, % at 2.79 µM | recombinant PRMT1, activity-based probe fluorescence polarization | 370,000 compounds, 1.3% hits | Q99873 | AID 652257;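 active = inhibition above about 21% made by adding two undisclosed values, limit read from the data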
rCAG RNA binder – binds r(CAG) RNA repeats | AID 651821 | r(CAG) RNA repeat, TO-PRO-1 dye displacement fluorescence | inhibition, % at 3 µM | 370,000 compounds, 1.3% hits;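 active = inhibition above the plate cutoff, the mean of all test compounds on that plate plus 3 SD, cut at about 35% in these data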;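 note: higher means more dye released from RNA so lower well fluorescence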
LEDGF integ inh – blocks HIV-1 LEDGF/p75-dependent DNA integration. AID 743269. TR-FRET IN-LEDGF/p75 DNA integration, Eu/Cy5. 370,000 compounds, 0.64% hits. inhibition, % at 3.7 µM;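 active = inhibition above the screen-wide mean plus 3 SD, cut at about 13% in these data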;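 note: signal is the Cy5 over europium emission ratio at 671 and 618 nm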
UHRF1 binding – UHRF1 methyl-DNA binding inhibition | Q96T88 | UHRF1 binding to methylated oligo, TR-FRET | inhibition, % at 4.4 µM | 370,000 compounds, 0.75% hits; in the data active = inhibition above about 21%;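 note: UHRF1 SRA domain binding a hemimethylated CpG hairpin DNA probe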
IN multimer act – counter-screen for LEDGF/p75 integration inhibitors: HIV-1 integrase multimerization activators; shares compounds with LEDGF integ inh; TR-FRET HIV-1 integrase multimerization, biochemical; activation, % at 7.7 µM; 2,000 compounds, 17% hits; AID 1053131; in the data active = activation above about 8.9%
TRFRET interf – optically interferes with TR-FRET readout in LEDGF counter-screen | shares compounds with LEDGF integ inh | TR-FRET optical interference counterscreen, HIV-1 IN multimerization | inhibition, % at 7.7 µM | 2,000 tested, under 10 active | AID 1053135;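 active = inhibition above the mean over all tested compounds plus 3 SD, which no compound reached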
IN-LEDGF confirm – LEDGF/p75-dependent HIV-1 integration inhibition, confirmation | shares compounds with LEDGF integ inh | TR-FRET LEDGF/p75-dependent HIV-1 integration, biochemical | inhibition, % at 3.7 µM | 2,000 compounds, 36% hits; in the data active = inhibition above about 14%
Of the large screens only hits and unclear results are named; the others gave an inactive call (follow-up assays come after a bar, where shown).

CC(NC(=O)Nc1ccc(O)cc1)(C(F)(F)F)C(F)(F)F	LEDGF integ inh 20 | IN multimer act inactive | TRFRET interf inactive | IN-LEDGF confirm inactive
CCOC(=O)C1CCCN(Cc2ccccc2Cl)C1 (centres undefined)	LEDGF integ inh 15.7 | IN multimer act inactive | TRFRET interf inactive | IN-LEDGF confirm inactive
O=C(CN1CCN(S(=O)(=O)c2ccc(Cl)cc2)CC1)NC1CC1	LEDGF integ inh 34 | IN multimer act inactive | TRFRET interf inactive | IN-LEDGF confirm inactive
Cn1ccnc1SCC(=O)c1cc2ccccc2o1	LEDGF integ inh 25 | IN multimer act inactive | TRFRET interf inactive | IN-LEDGF confirm inactive
CCCCCCC[C@H](N)[C@H](O)C(=O)N(C)[C@@H](CCS(C)=O)C(=O)N[C@@H](Cc1ccc(O)cc1)C(=O)O (some centres undefined)	none (no result: ABHD5-PLIN5 inh, rCAG RNA binder)
Cc1ccc2ccc(C)[n+](CCCS(=O)(=O)[O-])c2c1	none
CCC(=O)Nc1cccc(C2=NOC3(C2)C[C@@H](C(N)=O)N(C(=O)COc2ccc(Cl)cc2)C3)c1 (some centres undefined)	none
S=C(c1ccc(Cl)cc1)N1CCN(Cc2ccccc2)CC1	none
Cc1ccc(S(=O)(=O)/N=C(/Nc2cccc(O)c2)c2ccccc2)cc1	LEDGF integ inh 37 | IN multimer act inactive | TRFRET interf inactive | IN-LEDGF confirm inactive
CCCC(C)C(=O)NC1CCCCN(Cc2ccc(C)cc2)C1=O (centres undefined)	none (no result: ABHD5-PLIN5 inh)
Cc1cc(C(=O)OCC(=O)NC2CCCC2)c2ccccc2n1	none
CCC(=Nc1ccc(N)cc1)C1=C(O)C(C(=O)OC)C(C)(C)CC1=O (centres undefined)	LEDGF integ inh 32, UHRF1 binding 21 | IN multimer act 20 | TRFRET interf inactive | IN-LEDGF confirm inactive
Cc1ccccc1C(=O)Nc1ccc(S(=O)(=O)NCC2CCCO2)cc1 (centres undefined)	LEDGF integ inh 15 | IN multimer act inactive | TRFRET interf inactive | IN-LEDGF confirm inactive
Cc1cc(NC(=O)CC#N)n(-c2ccccc2)n1	LEDGF integ inh 16 | IN multimer act inactive | TRFRET interf inactive | IN-LEDGF confirm inactive
COc1ccc(C(=O)NCC2CCN(C(=O)C(=O)c3cc4ccccc4o3)CC2)cc1	none (no result: ABHD5-PLIN5 inh)
Cc1noc(/C=C/N(C)C)c1S(=O)(=O)N1CCCC(C(=O)NCc2cccs2)C1 (centres undefined)	LEDGF integ inh 17 | IN multimer act inactive | TRFRET interf inactive | IN-LEDGF confirm inactive
COC(=O)[C@]12C[C@H](CC(=O)NCCCN3CCCC3=O)C(=O)N(CCc3ccc(OC)c(OC)c3)C1=C[C@H](C(C)(C)C)O[C@@H]2C	none (no result: ABHD5-PLIN5 inh)
CCOC(=O)c1cc2c(=Cc3ccc(N(C)C)cc3)c3ccccc3n2[n+]1C	LEDGF integ inh 21, UHRF1 binding 30 | IN multimer act 20 | TRFRET interf inactive | IN-LEDGF confirm 54
O=C(Cc1nnc(NC(=O)c2ccccc2)s1)N/N=C/c1ccc(O)cc1	none
COC(=O)C[C@@H]1CC[C@@H]2[C@H](COc3ccc(NC(=O)Nc4c(C)noc4C)cc3C(=O)N2C)O1	none (no result: ABHD5-PLIN5 inh)
Nn1cnnc1N/N=C/c1cccc(Cl)c1Cl	LEDGF integ inh 56 | IN multimer act inactive | TRFRET interf inactive | IN-LEDGF confirm inactive
COC(=O)CCCC1=CC2=CC(=O)C(C)(OC(=O)c3cccs3)C(=O)C2=CN1Cc1ccco1 (centres undefined)	LEDGF integ inh 25 | IN multimer act inactive | TRFRET interf inactive | IN-LEDGF confirm 18
Cc1nnc(N/N=C/c2ccc(Br)cc2)n1N	LEDGF integ inh 47 | IN multimer act inactive | TRFRET interf inactive | IN-LEDGF confirm inactive
Cn1cc(Cl)c(-c2n[nH]c(=S)n2-c2ccc(F)cc2)n1	LEDGF integ inh 28 | IN multimer act inactive | TRFRET interf inactive | IN-LEDGF confirm inactive
CCCCCCSc1ccc([C@H]2N[C@@](CC(C)C)(C(=O)OC)[C@H]3C(=O)N(CC)C(=O)[C@@H]23)cc1	none
Cc1cc2c(c(=O)o1)[C@@]1(C(=O)N(C)c3ccc([N+](=O)[O-])cc31)C1=C(CCCC1=O)O2	none (no result: ABHD5-PLIN5 inh)
O=C(NN=C(c1ccccc1)c1ccccn1)c1ccccc1	LEDGF integ inh 20.8 | IN multimer act inactive | TRFRET interf inactive | IN-LEDGF confirm inactive
O=C(N[C@H](Cc1ccccc1)C(=O)N1CCCN(Cc2ccccc2F)CC1)[C@H]1O[C@@H](n2ccc(=O)[nH]c2=O)[C@H](O)[C@@H]1O	none (no result: ABHD5-PLIN5 inh)
O=C(NCc1cnc2ccccn12)C1CCC(=O)N(Cc2ccccc2F)C1 (centres undefined)	LEDGF integ inh 17 | IN multimer act inactive | TRFRET interf inactive | IN-LEDGF confirm inactive
CC1(C(=O)NS(=O)(=O)c2ccc(Cl)s2)CCN1C(=O)C1CCCCC1 (centres undefined)	none
O=C(O)/C(=C\c1cccc(F)c1)c1ccc(S(=O)(=O)N2CCCC2)s1	none
CCOc1cccc(=O)c2c(C)n(C)c(C)c12	LEDGF integ inh 13.9 | IN multimer act inactive | TRFRET interf inactive | IN-LEDGF confirm inactive
COc1ccc(N(C(=O)c2ccco2)C(C(=O)NC2CCCCC2)c2cccs2)cc1OC (centres undefined)	none
O=C1C=C(O)c2[nH]c(=O)ccc2C1=O	LEDGF integ inh 26 | IN multimer act 30 | TRFRET interf inactive | IN-LEDGF confirm 51
Cc1oc(-c2ccc(Cl)cc2)nc1CS(=O)CC(=O)NCCCN1CCOCC1 (centres undefined)	LEDGF integ inh 18 | IN multimer act inactive | TRFRET interf inactive | IN-LEDGF confirm inactive
O=C(COC(=O)c1sc2ccccc2c1Cl)NCC1CCCCC1	LEDGF integ inh 16 | IN multimer act inactive | TRFRET interf inactive | IN-LEDGF confirm inactive
COC(=O)CSc1ncnc2c(C)csc12	LEDGF integ inh 45 | IN multimer act inactive | TRFRET interf inactive | IN-LEDGF confirm inactive
O=S(=O)(NCc1ccc(Cl)c(Cl)c1)c1cc(Cl)ccc1N1CC[C@@H](O)C1	none (no result: ABHD5-PLIN5 inh)
Cc1cc(O)c(CN(C)C)c2c1C(=O)/C(=C/c1ccco1)O2	LEDGF integ inh 26.4 | IN multimer act 11.4 | TRFRET interf inactive | IN-LEDGF confirm 24.4
CC1(C)OC(=O)C(=Cc2ccc(-c3ccc(Cl)c(C(=O)O)c3)o2)C(=O)O1	LEDGF integ inh 15, UHRF1 binding 35 | IN multimer act 15 | TRFRET interf inactive | IN-LEDGF confirm 20
CC(=O)c1cccc([N+](=O)[O-])c1	none
C[n+]1c(-c2ccccc2)cc2c(=Cc3ccc([N+](=O)[O-])cc3)c3ccccc3n21	LEDGF integ inh 25 | IN multimer act inactive | TRFRET interf inactive | IN-LEDGF confirm 48

Source: PubChem BioAssay (The Scripps Research Institute Molecular Screening Center)
